# Test results reported in the supplement of paper PMC8728848.
# This excerpt belongs to a sample that is enriched for the strongest signals.
# B1: AFL6 (Aspergillus fumigatus), Q4WKJ1 (protein)
# chain: MSFHLTAEDIRIEDGHRLVARLRNADGDLQDASIDLNTCLGNDNGHFQWDGVDFSHSAQDVHFAIEGGGQVPVLRAQLANQDGEFQDADVNLSERIENINGEFVFH
# How the values were obtained:
# Assay in all cases: glycan array binding signal (z-score within array); higher = stronger binding
# Details in all cases: glycan notation: IUPAC condensed, linker removed
# [1] = biological target: Fuc(a1-2)Gal(b1-3)GalNAc(a1-3)[Fuc(a1-2)]Gal(b1-4)Glc
# In short: (§1)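 The binding signal is a Z-score computed within each array. Data were drawn from 3228 arrays in the Consortium for Functional Glycomics database, restricted to those with a known protein sequence. Scores were averaged over arrays of the same protein sequence at different concentrations or buffers, and over linkers, and negative values can be taken as non-binding.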
# [2] = biological target: Fuc(a1-2)Gal(b1-3)GlcNAc(b1-2)Man(a1-3)[Fuc(a1-2)Gal(b1-3)GlcNAc(b1-2)Man(a1-6)]Man(b1-4)GlcNAc(b1-4)GlcNAc
# In short: as §1
# Fuc(a1-2)Gal(b1-4)Glc6S = biological target: Fuc(a1-2)Gal(b1-4)Glc6S
# In short: as §1
# [3] = biological target: Fuc(a1-2)Gal(b1-4)GlcNAc6S
# In short: as §1
# [4] = biological target: Fuc(a1-2)[Gal(a1-3)]Gal(b1-3)GlcNAc
# In short: as §1
# [5] = biological target: Fuc(a1-2)[Gal(a1-3)]Gal(b1-3)GlcNAc(b1-6)GalNAc
# In short: as §1
# [6] = biological target: Fuc(a1-2)[Gal(a1-3)]Gal(b1-4)GlcNAc(b1-2)Man(a1-3)[Fuc(a1-2)[Gal(a1-3)]Gal(b1-4)GlcNAc(b1-2)Man(a1-6)]Man(b1-4)GlcNAc(b1-4)GlcNAc
# In short: as §1
# [7] = biological target: Fuc(a1-2)[GalNAc(a1-3)]Gal
# In short: as §1
# [8] = biological target: Fuc(a1-2)[GalNAc(a1-3)]Gal(b1-4)GlcNAc(b1-3)GalNAc
# In short: as §1
# [9] = biological target: Gal(a1-3)Gal(b1-3)GlcNAc(b1-2)Man(a1-3)[Gal(a1-3)Gal(b1-3)GlcNAc(b1-2)Man(a1-6)]Man(b1-4)GlcNAc(b1-4)GlcNAc
# In short: as §1
# [10] = biological target: Gal(a1-4)Gal(b1-4)GlcNAc(b1-3)Gal(b1-4)Glc
# In short: as §1
# Gal(b1-3)GalNAc(b1-3)Gal = biological target: Gal(b1-3)GalNAc(b1-3)Gal
# In short: as §1
# [11] = biological target: Gal(b1-3)GlcNAc(b1-3)Gal(b1-4)GlcNAc
# In short: as §1
# [12] = biological target: Gal(b1-3)GlcNAc(b1-3)Gal(b1-4)GlcNAc(b1-2)[Gal(b1-3)GlcNAc(b1-3)Gal(b1-4)GlcNAc(b1-6)]Man(a1-6)[Gal(b1-3)GlcNAc(b1-3)Gal(b1-4)GlcNAc(b1-2)Man(a1-3)]Man(b1-4)GlcNAc(b1-4)[Fuc(a1-6)]GlcNAc
# In short: as §1
# [13] = biological target: Gal(b1-3)[Fuc(a1-4)]GlcNAc(b1-3)Gal(b1-3)[Fuc(a1-4)]GlcNAc
# In short: as §1
# [14] = biological target: Gal(b1-4)GlcNAc(b1-2)[Gal(b1-4)GlcNAc(b1-6)]Man(a1-6)[GlcNAc(b1-4)][Gal(b1-4)GlcNAc(b1-2)[Gal(b1-4)GlcNAc(b1-4)]Man(a1-3)]Man(b1-4)GlcNAc(b1-4)[Fuc(a1-6)]GlcNAc
# In short: as §1
# [15] = biological target: Gal(b1-4)GlcNAc(b1-3)Gal(b1-4)GlcNAc(b1-3)Gal(b1-4)GlcNAc(b1-2)Man(a1-3)[Gal(b1-4)GlcNAc(b1-3)Gal(b1-4)GlcNAc(b1-3)Gal(b1-4)GlcNAc(b1-2)Man(a1-6)]Man(b1-4)GlcNAc(b1-4)GlcNAc
# In short: as §1
# [16] = biological target: Gal(b1-4)GlcNAc(b1-3)Gal(b1-4)GlcNAc(b1-3)Gal(b1-4)GlcNAc(b1-3)Gal(b1-4)GlcNAc(b1-2)Man(a1-3)[Gal(b1-4)GlcNAc(b1-3)Gal(b1-4)GlcNAc(b1-3)Gal(b1-4)GlcNAc(b1-3)Gal(b1-4)GlcNAc(b1-2)Man(a1-6)]Man(b1-4)GlcNAc(b1-4)[Fuc(a1-6)]GlcNAc
# In short: as §1
# [17] = biological target: Gal(b1-4)GlcNAc(b1-3)Gal(b1-4)GlcNAc(b1-3)[Gal(b1-4)GlcNAc(b1-3)Gal(b1-4)GlcNAc(b1-6)]GalNAc
# In short: as §1
# [18] = biological target: Gal(b1-4)GlcNAc(b1-3)[Fuc(a1-3)GlcNAc(b1-6)]Gal(b1-4)Glc
# In short: as §1
# [19] = biological target: Gal3S(b1-3)[Fuc(a1-4)]GlcNAc
# In short: as §1
# Gal6P(b1-4)GlcNAc = biological target: Gal6P(b1-4)GlcNAc
# In short: as §1
# [20] = biological target: GalNAc(b1-3)Gal(a1-4)Gal(b1-4)GlcNAc(b1-3)Gal(b1-4)Glc
# In short: as §1
# GalNAc(b1-3)GalNAc = biological target: GalNAc(b1-3)GalNAc
# In short: as §1
# [21] = biological target: GlcNAc(a1-4)Gal(b1-4)GlcNAc
# In short: as §1
# [22] = biological target: GlcNAc(a1-4)Gal(b1-4)GlcNAc(b1-3)Gal(b1-4)Glc
# In short: as §1
# [23] = biological target: GlcNAc(a1-4)Gal(b1-4)GlcNAc(b1-3)Gal(b1-4)GlcNAc
# In short: as §1
# [24] = biological target: GlcNAc(a1-4)Gal(b1-4)GlcNAc(b1-3)Gal(b1-4)GlcNAc(b1-3)Gal(b1-4)GlcNAc
# In short: as §1
# [25] = biological target: GlcNAc(b1-2)[GlcNAc(b1-6)]Man(a1-6)[GlcNAc(b1-4)][GlcNAc(b1-2)Man(a1-3)]Man(b1-4)GlcNAc(b1-4)GlcNAc
# In short: as §1
# [26] = biological target: GlcNAc(b1-3)Gal(b1-4)GlcNAc(b1-3)Gal(b1-4)GlcNAc(b1-2)Man(a1-3)[GlcNAc(b1-3)Gal(b1-4)GlcNAc(b1-3)Gal(b1-4)GlcNAc(b1-2)Man(a1-6)]Man(b1-4)GlcNAc(b1-4)[Fuc(a1-6)]GlcNAc
# In short: as §1
# [27] = biological target: GlcNAc(b1-3)Gal(b1-4)GlcNAc(b1-3)Gal(b1-4)GlcNAc(b1-3)GalNAc
# In short: as §1
# [28] = biological target: GlcNAc(b1-4)[GlcNAc(b1-6)]GalNAc
# In short: as §1
# GlcNAc(b1-6)GalNAc = biological target: GlcNAc(b1-6)GalNAc
# In short: as §1
# [29] = biological target: Man(a1-2)Man(a1-6)[Man(a1-3)]Man(a1-6)[Man(a1-2)Man(a1-2)Man(a1-3)]Man
# In short: as §1
# Man(b1-4)GlcNAc = biological target: Man(b1-4)GlcNAc
# In short: as §1
# [30] = biological target: Neu5Ac(a2-3)Gal(b1-3)GlcNAc(b1-2)Man(a1-3)[GlcNAc(b1-4)][Neu5Ac(a2-3)Gal(b1-3)GlcNAc(b1-2)Man(a1-6)]Man(b1-4)GlcNAc(b1-4)GlcNAc
# In short: as §1
# [31] = biological target: Neu5Ac(a2-3)Gal(b1-4)GlcNAc(b1-2)Man(a1-3)[Neu5Ac(a2-3)Gal(b1-4)GlcNAc(b1-2)Man(a1-6)]Man(b1-4)GlcNAc(b1-4)GlcNAc
# In short: as §1
# [32] = biological target: Neu5Ac(a2-3)Gal(b1-4)GlcNAc(b1-3)Gal(b1-4)GlcNAc(b1-3)Gal(b1-4)GlcNAc(b1-2)Man(a1-3)[Neu5Ac(a2-3)Gal(b1-4)GlcNAc(b1-3)Gal(b1-4)GlcNAc(b1-3)Gal(b1-4)GlcNAc(b1-2)Man(a1-6)]GalNAc
# In short: as §1
# [33] = biological target: Neu5Ac(a2-3)Gal(b1-4)GlcNAc(b1-6)GalNAc
# In short: as §1
# [34] = biological target: Neu5Ac(a2-3)[GalNAc(b1-4)]Gal(b1-4)Glc
# In short: as §1
# [35] = biological target: Neu5Ac(a2-6)Gal(b1-4)GlcNAc(b1-2)Man(a1-3)Man(b1-4)GlcNAc(b1-4)GlcNAc
# In short: as §1
# [36] = biological target: Neu5Ac(a2-6)Gal(b1-4)GlcNAc(b1-2)Man(a1-3)[Neu5Ac(a2-3)Gal(b1-4)GlcNAc(b1-2)Man(a1-6)]Man(b1-4)GlcNAc(b1-4)GlcNAc
# In short: as §1
# [37] = biological target: Neu5Ac(a2-6)Gal(b1-4)GlcNAc(b1-3)Gal(b1-4)GlcNAc(b1-3)Gal(b1-4)GlcNAc(b1-2)Man(a1-3)[Neu5Ac(a2-6)Gal(b1-4)GlcNAc(b1-3)Gal(b1-4)GlcNAc(b1-3)Gal(b1-4)GlcNAc(b1-2)Man(a1-6)]GalNAc
# In short: as §1
# [38] = biological target: Neu5Ac(a2-6)Gal(b1-4)GlcNAc(b1-6)[Gal(b1-3)GlcNAc(b1-3)]Gal(b1-4)Glc
# In short: as §1
# [39] = biological target: Neu5Ac(a2-6)GlcNAc(b1-4)GlcNAc
# In short: as §1
# [40] = biological target: Neu5Ac(a2-8)Neu5Ac(a2-3)Gal(b1-3)GalNAc(b1-4)[Neu5Ac(a2-3)]Gal(b1-4)Glc
# In short: as §1
# [41] = biological target: Neu5Ac(a2-8)Neu5Ac(a2-3)[Gal(b1-3)GalNAc(b1-4)]Gal(b1-4)Glc
# In short: as §1
binder,measurement,setting,value
B1,glycan array binding signal (z-score),[1],-0.421
same,glycan array binding signal (z-score),[2],2.45
same,glycan array binding signal (z-score),Fuc(a1-2)Gal(b1-4)Glc6S,-0.234
same,glycan array binding signal (z-score),[3],-0.334
same,glycan array binding signal (z-score),[4],-0.417
same,glycan array binding signal (z-score),[5],-0.178
same,glycan array binding signal (z-score),[6],0.717
same,glycan array binding signal (z-score),[7],0.228
same,glycan array binding signal (z-score),[8],-0.656
same,glycan array binding signal (z-score),[9],0.406
same,glycan array binding signal (z-score),[10],0.039
same,glycan array binding signal (z-score),Gal(b1-3)GalNAc(b1-3)Gal,-0.263
same,glycan array binding signal (z-score),[11],-0.706
same,glycan array binding signal (z-score),[12],1.91
same,glycan array binding signal (z-score),[13],-0.509
same,glycan array binding signal (z-score),[14],-0.245
same,glycan array binding signal (z-score),[15],2.41
same,glycan array binding signal (z-score),[16],2.99
same,glycan array binding signal (z-score),[17],4.09
same,glycan array binding signal (z-score),[18],-0.272
same,glycan array binding signal (z-score),[19],-0.44
same,glycan array binding signal (z-score),Gal6P(b1-4)GlcNAc,-0.655
same,glycan array binding signal (z-score),[20],-0.055
same,glycan array binding signal (z-score),GalNAc(b1-3)GalNAc,-0.414
same,glycan array binding signal (z-score),[21],2.64
same,glycan array binding signal (z-score),[22],2.89
same,glycan array binding signal (z-score),[23],3.58
same,glycan array binding signal (z-score),[24],3.77
same,glycan array binding signal (z-score),[25],-0.56
same,glycan array binding signal (z-score),[26],2.48
same,glycan array binding signal (z-score),[27],-0.176
same,glycan array binding signal (z-score),[28],-0.154
same,glycan array binding signal (z-score),GlcNAc(b1-6)GalNAc,-0.476
same,glycan array binding signal (z-score),[29],-0.466
same,glycan array binding signal (z-score),Man(b1-4)GlcNAc,-0.133
same,glycan array binding signal (z-score),[30],-0.296
same,glycan array binding signal (z-score),[31],0.029
same,glycan array binding signal (z-score),[32],4.83
same,glycan array binding signal (z-score),[33],0.04
same,glycan array binding signal (z-score),[34],0.054
same,glycan array binding signal (z-score),[35],0.065
same,glycan array binding signal (z-score),[36],-0.35
same,glycan array binding signal (z-score),[37],3.09
same,glycan array binding signal (z-score),[38],0.854
same,glycan array binding signal (z-score),[39],-0.135
same,glycan array binding signal (z-score),[40],-0.5
same,glycan array binding signal (z-score),[41],-0.306
